Reference: PubChem BioAssay AID1117361 (Southern Research Institute, 2015)
Hit rate of the full screen: of about 3,600 compounds, about 900 (25%) were called active. These entries were drawn from the full list. Potency and affinity values are given separately. A number with no mark means an inactive call. How the calls were made is not given here.

What follows are compounds tested against Protein Tat (Human immunodeficiency virus type 1 group M subtype B (isolate HXB2)) (UniProt P04608) (assay: HIV-1 Tat–TAR interaction blockers – biochemical, fluorescence polarization, FAM-labeled TAR RNA, counter-screen for Vif-APOBEC3G degradation inhibitor project, dose response (AID 1117361)). Conditions: Tat-TAR RNA binding; series mostly up to 100 µM; inhibition: at the top concentration.
With `Clc1ccc(CSCCc2ccncc2)cc1` the outcome was “inactive”. `COC1=C(N)C(=O)c2nc(C)ccc2C1=O` was tested, and the “inhibition” value was 19.7%. In the case of `COC1=C(Br)C(=O)c2nc(C)ccc2C1=O`, the outcome is reported as “inactive”. In the case of `CCOC(=O)C1(Cc2ccc(OC)cc2)CCN(C(=O)Cc2cccnc2)CC1`, the “inhibition” value is reported as 1.65%. In the case of `COC(=O)C(Cc1c[nH]c2ccccc12)NC(=O)C(C)C` (stereo unspecified), the outcome is reported as “inactive”. For `Cc1ccc(CNC(=O)CCC2CCCN(Cc3cc4ccccc4o3)C2)o1` (stereo unspecified), the “inhibition” value was 14.8%. With `Cc1ccc(CCNC(=O)C2CCCN(S(=O)(=O)c3c(C)noc3/C=C/N(C)C)C2)cc1` (stereo unspecified) the outcome was “inactive”. In the case of `Cc1ccc(S(=O)(=O)c2c(N)n(NC(=O)C3CC3)c3nc4ccccc4nc23)cc1`, the outcome is reported as “inactive”. In the case of `Cc1ccc(C)c(CN2C(=O)C(C)Oc3ccc(C)cc32)c1` (stereo unspecified), the outcome is reported as “inactive”. With `CC1(C)Cc2c(c(=S)nc(-c3ccccc3)n2CCCN2CCOCC2)CO1` the “inhibition” value was 0.68%. `C=CCN=c1scc(C)n1/N=C/c1ccc(O)c(O)c1` was tested, and the “inhibition” value was 3.3%. With `COc1ccc(Cl)cc1N(CC(=O)Nc1ccc2c(c1)OCO2)S(C)(=O)=O` the outcome was “inactive”. For `COC(=O)c1cccc(NC(=O)NC2CCCN2S(=O)(=O)c2ccc(Cl)cc2)c1` (stereo unspecified), the “inhibition” value was 1.35%. `CS(=O)(=O)N(C(=O)NC(=O)NC1CCS(=O)(=O)C1)C1CCCCC1` (stereo unspecified) was tested, and the outcome was “inactive”. With `COc1ccc(C2CC(=O)Nc3cc(C)c(C)cc32)c(OC)c1OC` (stereo unspecified) the “inhibition” value was 18.9%. `CC(C(=O)N1CCOCC1)(c1ccccc1)c1ccccc1` was tested, and the “inhibition” value was 2.03%. With `CC(=O)c1ccc(Nc2nc(=O)c3cccnc3s2)cc1` the outcome was “inactive”. For `CN(C)c1ccc(C=c2c3cc([N+](=O)[O-])ccc3n3c2cc(-c2ccccc2)[n+]3C)cc1`, the outcome was “inactive”. With `NNC(=S)Nc1ccc(Cl)cc1` the outcome was “inactive”. For `CC(=O)c1ccc(N2CCN(C(=O)c3ccc4c(c3)OCO4)CC2)cc1`, the “inhibition” value was 5.68%. With `O=C(NCCS(=O)CCNC(=O)C(F)(F)F)C(F)(F)F` the outcome was “inactive”. `Cc1onc(-c2ccccc2)c1C(=O)NCC1COc2ccccc2O1` (stereo unspecified) was tested, and the outcome was “inactive”. In the case of `CC(=O)Cc1nsc(Nc2ccc3c(c2)OCCO3)n1`, the “inhibition” value is reported as 2.05%. For `O=C(NN(C(=O)c1ccccc1)c1ccccc1)c1ccccc1`, the “inhibition” value was 1.65%. For `CC(NC(=O)C1C(=O)N(CCO)C2(C)CC1c1ccccc1O2)c1ccccc1` (stereo unspecified), the “inhibition” value was 7.43%. With `CN1OC[C@@H]2CN(C(=O)C(C)(C)C)[C@H](c3cccc(Oc4ccccc4)c3)C[C@@H]21` the “inhibition” value was 11.7%. For `O=C(c1cc(COc2cccc3cccnc23)on1)N1CCC[C@H]1CO`, the “inhibition” value was 6.35%. `C=CCc1cc(Cl)ccc1OC(=O)Nc1cccc(Cl)c1` was tested, and the “inhibition” value was 7.42%. In the case of `COc1ccc2[nH]c3c(N4CCC(O)(c5cccc(C(F)(F)F)c5)CC4)ncnc3c2c1`, the outcome is reported as “inactive”. `Clc1ccc(CSc2snnc2-c2ccccc2)c(Cl)c1` was tested, and the outcome was “inactive”. `Cc1ccc(CSc2nnc(-c3ccco3)o2)cc1` was tested, and the outcome was “inactive”. For `CCCCN(CCCC)CCCN1CC(=O)N2[C@@H](Cc3c([nH]c4ccccc34)C2(C)C)C1=O`, the “inhibition” value was 1%. In the case of `CC(C)Cn1c(=O)[nH]c2ccccc21`, the outcome is reported as “inactive”. With `COc1ccc(CCN=C(N)NS(=O)(=O)c2ccc(C)cc2)cc1` the “inhibition” value was 5.46%. In the case of `O=C(NCc1ccco1)c1sc2cccc(F)c2c1Cl`, the “inhibition” value is reported as 23%. For `CCN(CC)C(=O)Cn1cnc2sc(C(=O)Nc3cc(OC)c(OC)c(OC)c3)c(C)c2c1=O`, the outcome was “inactive”. With `CCc1ccc(NC(=O)CCNS(=O)(=O)c2cccc3nonc23)cc1` the outcome was “inactive”. In the case of `Cc1cc(NC(=O)CSc2nnc(-c3ccncc3)n2N)ccc1Br`, the “inhibition” value is reported as 8.19%. With `CCN(CC)c1ccc(NC(=O)c2ccc(Br)o2)cc1` the “inhibition” value was 6.82%. For `COc1ccc(NC(=O)c2ccc(S(=O)(=O)N3CCOCC3)o2)cc1`, the “inhibition” value was 1.65%. `O=C(O)Cn1c(=O)c2c(c3ccccc31)CCC2` was tested, and the outcome was “inactive”. With `CS(=O)(=O)N1CCN(c2ccccc2NC(=O)CSc2ccc(Cl)cc2)CC1` the outcome was “inactive”. For `Cn1cccc1Cc1nnc(SCC(N)=O)n1CCc1ccccc1`, the “inhibition” value was 28%. With `CC[C@H](C)[C@H](NC(N)=O)C(=O)NCCc1ccc(OC)cc1` the outcome was “inactive”. For `Cc1c(C)n(CC(O)CN2CCCCCC2)c2ccccc12` (stereo unspecified), the “inhibition” value was 2.73%. With `CC1CCc2c(sc3ncn4c(SCC(=O)NCc5ccco5)nnc4c23)C1` (stereo unspecified) the “inhibition” value was 2.03%. In the case of `Cc1ccc(-n2c(SCC(=O)NCc3ccco3)nc3c([nH]c4ccccc43)c2=O)cc1`, the outcome is reported as “inactive”. `CCn1c(Cc2c(C)[nH]c3ccccc23)n[nH]c1=S` was tested, and the “inhibition” value was 20.5%. For `COc1ccc(-c2noc(Cc3cccs3)n2)cc1`, the “inhibition” value was 4.09%. `O=C(/C=C/c1ccc(O)c(O)c1)c1ccc(S(=O)(=O)N2CCCCCC2)cc1` was tested, and the “inhibition” value was 19%. `CCCNS(=O)(=O)c1ccc(NC(=O)c2ccccn2)cc1` was tested, and the “inhibition” value was 1.36%. `CC(C)(C)c1ccc(C(=O)Oc2ccc3c(c2)OCC3=O)cc1` was tested, and the “inhibition” value was 2.34%. `O=C1/C(=C\c2ccco2)CCC/C1=C\c1ccco1` was tested, and the “inhibition” value was 16.8% [at 50 µM]. In the case of `C=CCNC(=S)NNC(=O)c1ccccc1`, the outcome is reported as “inactive”. `COc1ccc(N/N=C(\C#N)C(=N)SCc2ccccc2)cc1` was tested, and the outcome was “inactive”. With `CC1(C)Cc2cccc(OCC(O)CN3CCN(c4ccccn4)CC3)c2O1` (stereo unspecified) the outcome was “inactive”.
